From PubChem BioAssay
Most compounds without a hit are left out; they make up all but 6.1% or so of the library.
DRD3 agonist – qHTS of D3 Dopamine Receptor Agonist: qHTS. actives 0.58% (n = 410,000). D(3) dopamine receptor (Homo sapiens), P35462. AID 652048, 2013. max activation, %. D3R DiscoveRx beta-arrestin cells, luminescence, 90 min; in the data active means max activation above about 30%; further: 0% is about no effect
Target sequence (P35462 whole entry, looked up): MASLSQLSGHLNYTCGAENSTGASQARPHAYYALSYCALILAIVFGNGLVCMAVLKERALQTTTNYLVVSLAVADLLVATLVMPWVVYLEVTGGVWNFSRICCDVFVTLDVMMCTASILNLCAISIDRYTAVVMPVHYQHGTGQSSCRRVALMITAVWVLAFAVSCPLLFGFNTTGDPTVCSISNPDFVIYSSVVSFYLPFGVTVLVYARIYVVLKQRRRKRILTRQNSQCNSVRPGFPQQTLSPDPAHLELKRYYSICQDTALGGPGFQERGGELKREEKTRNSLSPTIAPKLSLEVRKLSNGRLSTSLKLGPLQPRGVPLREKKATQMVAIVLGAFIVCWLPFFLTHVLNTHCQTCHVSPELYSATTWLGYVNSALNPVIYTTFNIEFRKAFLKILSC
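Cells at 1500/well, incubated overnight, then treated with pinned compounds (dopamine as control) for 90 min at 37 degrees C. DiscoveRx reagent added for 30 - 60 minutes at room temperature; luminescence read.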
D1 PAM – Potentiators of Human D1 Dopamine Receptor: qHTS | D(1A) dopamine receptor (Homo sapiens), P21728 | actives 0.036% (n = 360,000) | potentiation, % at 10 µM | HEK293 TREx D1 cells, calcium flux, dopamine EC20 potentiation; in the data active means potentiation above about 30%; further: 0% is about no effect
D1 ag – Allosteric Agonists of the Human D1 Dopamine Receptor: qHTS | D(1A) dopamine receptor (Homo sapiens), P21728 | HEK293 T-REx D1 cells, calcium flux, agonist mode | activation, % at 2 µM | actives 1% (n = 360,000) | AID 504660, 2011; in the data active means activation above about 30%; further: 0% is about no effect
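Inducible HEK293 T-REx D1 cells, force-coupled to calcium signalling, were plated at 4000 cells/well with tetracycline and held overnight at 30 C. After no-wash calcium dye loading, compound-evoked calcium rise over 180 s flagged agonists.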
DRD3 antagonist – qHTS of D3 Dopamine Receptor Antagonist: qHTS. D(3) dopamine receptor (Homo sapiens), P35462. D3R cells, DiscoveRx beta-arrestin luminescence, antagonist mode; hits give low values. max response, negative = inhibition, %. actives 2.5% (n = 360,000). AID 652054, 2013; in the data active means max response below about -50%; further: on the % scale 0 is the no-effect control and ±100 the full control effect
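Cells plated overnight at 1500 cells/well, then exposed to library compounds with dopamine controls for 90 minutes at 37 degrees C. DiscoveRx reagent added for 30–60 minutes at room temperature; luminescence read, quantitative HTS format.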
D1 antagonist – Antagonist of Human D 1 Dopamine Receptor: qHTS. D(1A) dopamine receptor (Homo sapiens), P21728. HEK293 TREx D1 cells, calcium flux, dopamine EC80; hits give low values. activity change, negative = inhibition, % at 10 µM. actives 3.2% (n = 360,000). AID 504652, 2011; in the data active means activity change below about -30%; further: on the % scale 0 is the no-effect control and ±100 the full control effect
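Using tetracycline-induced force-coupled D1 Hek293 cells and a calcium dye, signals were followed for 180 s after compound, then for 180 s after EC80 dopamine, to detect inhibitors.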
Numbers without * were called inactive; u = inconclusive; x = not tested or not shown.

SMILES	DRD3 agonist	D1 PAM	D1 ag	DRD3 antagonist	D1 antagonist
CC1CCCC(C)N1S(=O)(=O)c1ccc(Cl)cc1 (stereo not given)	1	-1	2	16	3
O=C(Cn1cc(S(=O)(=O)Cc2ccccc2F)c2ccccc21)N1CCOCC1	-2	-9	6	0	-2
COc1c(-c2ccc(O)cc2)oc2cc(O)cc(O)c2c1=O	-5	-7	0	u	-3
Cc1cccc(N2CCN(C(=O)c3sc4nc5n(c(=O)c4c3C)CCC5)CC2C)c1 (stereo not given)	-4	0	1	x	-1
O=C(NCCCN1CCN(c2ccccc2)CC1)c1ccc2nc(CCc3ccccc3)oc2c1	12	-4	32*	x	-60*
CCN(c1ccccc1)S(=O)(=O)c1ccc(Cl)c(C(=O)N(CC2CCCO2)C2CCS(=O)(=O)C2)c1 (stereo not given)	-2	-3	6	-23	-36*
O=C(Nc1ccc(C(O)c2ccccc2)cc1)[C@@H]1O[C@H](CO)[C@@H](O)[C@H]1O (stereo not given in full)	1	x	x	18	x
Clc1ccc2c(c1)C(C1=NCCN1)c1ccccc1CS2 (stereo not given)	1	-2	7	6	-4
O=C[C@H](O)[C@@H](O)[C@@H](O)[C@H](O)CO	-19	x	x	x	x
CN(C)CCN1CCN(C2CN(Cc3cn(Cc4ccccc4)nn3)S(=O)(=O)C2)CC1 (stereo not given)	1	x	x	-10	x
c1nc(NCCN2CCOCC2)c2sc3nc(N4CCOCC4)c4c(c3c2n1)CCC4	-4	-6	1	u	-1
N#Cc1c(-c2ccccc2)[nH]c(=O)[nH]c1=O	2	0	4	0	-35*
COC(=O)C1=CN(Cc2ccc(F)cc2)C=C(C(=O)OC)C1c1cc(OC)c(OC)c(OC)c1	5	-8	0	10	-41*
Cn1c(=O)c2sccc2n2c(CCCC(=O)N3CCCCC3)nnc12	0	4	2	-2	16
CCC(=O)N1CCc2cc(S(=O)(=O)NCCN3CCC(C)CC3)ccc21	1	13	2	-90*	0
O=c1cc(-c2ccccc2Cl)oc2c(NS(=O)(=O)c3ccccc3C(F)(F)F)ccc(O)c12	-13	-7	2	0	-30*
CCOC(=O)c1c(NC(=O)C(C)N2CCN(C(=O)c3ccco3)CC2)sc2c1CCCC2 (stereo not given)	6	-5	40*	-17	-2
COC(=O)[C@H]1[C@H]2C[C@@H]3c4[nH]c5cc(OC)ccc5c4CCN3C[C@H]2C[C@@H](OC(=O)COc2ccc(OC)cc2)[C@@H]1OC	-8	x	x	x	x
C/C=C\C=C/C(=O)Nc1cccc(C2=NOC3(C2)C[C@@H](C(N)=O)N(C(=O)c2ccc(Cl)cc2)C3)c1 (stereo not given in full)	2	-2	3	22	-30*
COc1ccc2c(COC(=O)c3cccc(S(=O)(=O)NCC(C)C)c3)cc(=O)oc2c1	32*	-3	7	46	-4
CC(=O)C1=C(O)C(=O)N(Cc2ccccc2)C1c1ccccc1F (stereo not given)	3	-6	1	15	-6
CCc1ccc(NC(=O)CC2C(=O)N(c3cccc(C)c3)C(=O)N2Cc2cccs2)cc1 (stereo not given)	7	-3	3	x	-38*
O=C(CN1CCC(C(=O)c2ccc(Cl)cc2)CC1)Nc1ccc2c(c1)OCCO2	-27	-7	7	-76*	-5
COc1ccc(C)cc1NC(=O)CSc1nc(=O)n(Cc2ccncc2)c2c1CCC2	-12	-4	-4	x	x
Cc1sc(NC(=O)C2c3ccccc3Oc3ccccc32)c(C(=O)OC(C)C)c1C	4	0	2	x	7
SMILES	DRD3 agonist	D1 PAM	D1 ag	DRD3 antagonist	D1 antagonist
COc1ccccc1CNS(=O)(=O)c1cc(-c2cc(C)no2)ccc1C	2	3	14	x	7
COC(=O)c1ccc(NS(=O)(=O)c2ccccc2)o1	2	-6	5	8	-33*
CC1=C(C#N)c2nc(N)c(C#N)c(C)c2/C1=C\c1ccc(C)cc1	x	-5	3	x	-8
NC(=O)NC(c1ccccc1)c1ccccc1	13	35*	185*	-9	x
COc1cc(C2/C(=C(\O)c3ccc4c(c3)OCCO4)C(=O)C(=O)N2Cc2ccco2)ccc1O (stereo not given)	-3	1	5	-2	-1
CC(C)Oc1ccc(S(=O)(=O)N2CCOCC2)cc1NC(=O)C1COc2ccccc2O1 (stereo not given)	5	-2	3	53	-44*
